The target of assay [1] is Transcription factor E2F1 (Homo sapiens) (UniProt Q01094). Kind of assay: ATG_E2F_CIS: Attagene CIS-FACTORIAL HepG2 Assay for human E2F Transcription Factor 1 (AID 2282935). As to conditions: HepG2 Attagene cis-reporter, E2F reporter RNA transcripts; actives raise or lower the signal. The essentials: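 First, HepG2 cells were transfected with reporter transcription units. Next, they were dosed for 24 h. Then RNA was isolated, converted to cDNA, PCR-amplified, FAM-labeled, HpaI-digested and analyzed by capillary electrophoresis.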
Sequence of Transcription factor E2F1 (Homo sapiens) (Q01094 whole entry, looked up): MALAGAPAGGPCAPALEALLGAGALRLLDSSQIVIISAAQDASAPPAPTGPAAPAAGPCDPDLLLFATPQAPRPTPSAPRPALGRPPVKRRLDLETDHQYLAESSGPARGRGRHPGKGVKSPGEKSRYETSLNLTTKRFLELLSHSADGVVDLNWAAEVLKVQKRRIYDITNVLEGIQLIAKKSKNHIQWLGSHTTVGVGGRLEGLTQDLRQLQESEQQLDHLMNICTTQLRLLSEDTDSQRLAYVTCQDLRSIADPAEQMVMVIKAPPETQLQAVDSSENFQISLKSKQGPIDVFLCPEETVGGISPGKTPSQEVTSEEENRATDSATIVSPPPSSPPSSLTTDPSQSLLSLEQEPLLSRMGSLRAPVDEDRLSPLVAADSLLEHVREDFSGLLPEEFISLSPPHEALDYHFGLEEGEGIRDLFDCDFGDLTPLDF

Assay [2] in a line: ATG_E_Box_CIS: Attagene CIS-FACTORIAL HepG2 Assay for human Enhancer Box (E-box) (AID 2282936). The note with it: HepG2 E-box cis-reporter transcription, actives raise or lower the signal. The essentials:
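Endogenous transcription factor activity was sensed in human HepG2 liver cells through transfected cis-promoter reporter units. After 24 h of dosing, total RNA was reverse-transcribed and reporter cDNA resolved by capillary electrophoresis.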

A short description of assay [3]: ATG_M_61_CIS: Attagene CIS-FACTORIAL HepG2 Assay for M61 Transcription Factor (Internal Marker) (AID 2282937). As to conditions: HepG2 Attagene CIS-FACTORIAL M61 internal marker reporter; actives raise or lower the signal. In a few lines: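 Readout is reporter mRNA by RT-PCR, fluorescent primer extension and capillary electrophoresis, with gain or loss fitted relative to DMSO. Transfected HepG2 cells carrying endogenous-TF-driven cis reporters were exposed to chemicals for 24 hours.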

A short description of assay [4]: ATG_EGR_CIS: Attagene CIS-FACTORIAL HepG2 Assay for human Early Growth Response 1 (EGR1) (AID 2282938). The note with it: HepG2 Attagene CIS-FACTORIAL EGR reporter mRNA; actives raise or lower the signal. The essentials: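 After 24 h compound exposure, RNA from reporter-transfected HepG2 cells was reverse-transcribed, PCR-amplified, fluorescently labelled and resolved by capillary electrophoresis. EGR1 reporter transcript changes, up or down, were fitted against DMSO, reflecting endogenous transcription-factor activity.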

Assay [5] can be described thus: ATG_M_19_CIS: Attagene CIS-FACTORIAL HepG2 Assay for M19 Transcription Factor (Internal Marker) (AID 2282939). As to conditions: HepG2 Attagene CIS-FACTORIAL M19 internal marker reporter; actives raise or lower the signal. The essentials: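 Readout: fluorescent reporter-transcript fragments by capillary electrophoresis after RT-PCR. Human HepG2 liver cells carried transfected MRTU constructs reporting endogenous transcription-factor activity; exposure 24 h. Gain or loss of signal fitted relative to DMSO.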

The nature of assay [6]: ATG_ERE_CIS: Attagene CIS-FACTORIAL HepG2 Assay for Estrogen Response Element (ERE) (AID 2282940). The note with it: HepG2 ERE cis-reporter, Attagene RNA transcript; actives raise or lower the signal. In a few lines: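 Readout: reporter mRNA induction by RT-PCR, FAM-labelled primer extension, HpaI digestion and capillary electrophoresis, 24 h after dosing transfected HepG2 cells. Endogenous transcription factors act on cis-element-regulated reporters. Gain or loss fitted against DMSO.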

Assay [7] is described as follows: ATG_Ets_CIS: Attagene CIS-FACTORIAL HepG2 Assay for human Erythroblast Transformation Specific (ETS) (AID 2282941). The note with it: HepG2 ETS cis-reporter transcription, actives raise or lower the signal. The essentials: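 Multiplexed reporter transcript profiling: HepG2, 24 h treatment, total RNA to cDNA, PCR, 6-FAM labelling, HpaI cut, capillary electrophoresis. Gain- or loss-of-signal fitted against DMSO.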

For assay [8], the target named is Hepatocyte nuclear factor 3-beta (Homo sapiens) (UniProt Q9Y261). Briefly: ATG_FoxA2_CIS: Attagene CIS-FACTORIAL HepG2 Assay for human Forkhead box A2 (FOXA2) (AID 2282942). The note with it: HepG2 cis-reporter transcription factor activity, 24 h; actives raise or lower the signal. The essentials:
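Endogenous transcription factor activity is captured via cis-element-driven reporter transcripts in transfected HepG2. Total RNA taken at 24 h post-dosing; labelled RT-PCR products resolved by capillary electrophoresis. Gain or loss fitted versus DMSO.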

A short description of assay [9]: ATG_FoxO_CIS: Attagene CIS-FACTORIAL HepG2 Assay for human Forkhead box O (FoxO) (AID 2282943). As to conditions: HepG2 Attagene cis-reporter, FoxO element, mRNA; actives raise or lower the signal. The essentials:
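HepG2 cells transiently transfected with cis-promoter-driven multiple reporter transcription units; 24 h after chemical dosing, reporter mRNA quantified by RT-PCR, fluorescent primer extension, HpaI digestion and capillary electrophoresis. Bidirectional fitting versus DMSO baseline.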

A short description of assay [10]: ATG_GATA_CIS: Attagene CIS-FACTORIAL HepG2 Assay for human GATA Binding Protein (AID 2282944). As to conditions: HepG2 GATA cis-element reporter, Attagene multiplex mRNA; actives raise or lower the signal. In a few lines:
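Read-out: fluorescent reporter mRNA fragments resolved by capillary electrophoresis after RT-PCR. Human liver HepG2 cells carried transiently transfected cis-regulated reporter constructs; chemicals incubated 24 h; gain or loss of signal fitted relative to DMSO.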

Assay [11] can be described thus: ATG_GLI_CIS: Attagene CIS-FACTORIAL HepG2 Assay for human Zinc Finger Protein GLI1 (AID 2282945). As to conditions: HepG2, Attagene cis-factorial reporter mRNA, GLI element; actives raise or lower the signal. The essentials: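 HepG2 cells transiently transfected with cis-promoter multiplexed reporter units report endogenous transcription factor activity. After 24 h chemical exposure, reporter mRNA was quantified by RT-PCR, 6-FAM labelling, HpaI digestion and capillary electrophoresis, with bidirectional fitting against DMSO.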

The target of assay [12] is Bile acid receptor (Homo sapiens) (UniProt Q96RI1). Briefly: ATG_IR1_CIS: Attagene CIS-FACTORIAL HepG2 Assay for human Nuclear Receptor Subfamily 1 Group H Member 4 (NR1H4), IR1 submotif (AID 2282946). The note with it: IR1 reporter transcription, actives raise or lower the signal. The essentials: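 Readout: reporter transcript levels by RT-PCR with fluorescent capillary electrophoresis, from HepG2 cells transiently transfected with multiplexed cis-regulated reporters and dosed 24 h. Gain- or loss-of-signal fitted versus DMSO negative control.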
Sequence of Bile acid receptor (Homo sapiens) (Q96RI1 whole entry, looked up): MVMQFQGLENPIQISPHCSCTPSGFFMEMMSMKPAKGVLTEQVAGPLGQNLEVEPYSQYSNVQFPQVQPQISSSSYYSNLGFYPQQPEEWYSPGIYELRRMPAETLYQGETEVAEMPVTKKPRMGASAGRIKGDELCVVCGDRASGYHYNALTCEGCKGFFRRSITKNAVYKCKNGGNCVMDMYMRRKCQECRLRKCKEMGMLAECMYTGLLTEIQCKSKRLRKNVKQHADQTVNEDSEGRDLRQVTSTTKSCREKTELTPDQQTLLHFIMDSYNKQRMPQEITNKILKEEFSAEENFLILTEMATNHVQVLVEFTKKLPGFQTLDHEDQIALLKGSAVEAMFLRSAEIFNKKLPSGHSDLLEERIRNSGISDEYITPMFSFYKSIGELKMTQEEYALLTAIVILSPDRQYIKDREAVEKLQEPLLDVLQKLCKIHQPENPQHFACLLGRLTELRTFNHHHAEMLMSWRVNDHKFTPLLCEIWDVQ

The nature of assay [13]: ATG_GRE_CIS: Attagene CIS-FACTORIAL HepG2 Assay for human Glucocorticoid Response Elements (GRE) (AID 2282947). The note with it: HepG2 GRE cis-reporter, Attagene multiplex mRNA; actives raise or lower the signal. In a few lines:
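Cells (HepG2) bearing transfected cis-promoter reporter transcription units were treated with chemical for 24 hours. Reporter mRNA was measured via RT-PCR with capillary electrophoresis, and activity was fitted in both directions relative to DMSO.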

The nature of assay [14]: ATG_ISRE_CIS: Attagene CIS-FACTORIAL HepG2 Assay for human Interferon Regulatory Factor 1 (IRF1) binding to an Interferon-Stimulated Response Element (ISRE) (AID 2282948). The note with it: HepG2 ISRE cis-reporter (Attagene), mRNA transcription readout; actives raise or lower the signal. In a few lines:
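Signal reflects induction or loss of ISRE-linked reporter mRNA in transiently transfected HepG2 cells after a 24 h treatment, detected by fluorescent RT-PCR fragments on capillary electrophoresis and normalised to DMSO.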

A short description of assay [15]: ATG_M_32_CIS: Attagene CIS-FACTORIAL HepG2 Assay for M32 Transcription Factor (Internal Marker) (AID 2282949).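 Further: background control marker of the multiplexed CIS panel rather than a real target.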 As to conditions: HepG2 Attagene cis-factorial M32 reporter, mRNA; actives raise or lower the signal. The essentials:
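HepG2 transfectants (cis-regulated reporter transcription units) dosed 24 h. Reporter mRNA by RT-PCR plus CE, analysed as gain or loss relative to DMSO.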

Assay [16] in a line: ATG_M_06_CIS: Attagene CIS-FACTORIAL HepG2 Assay for M06 Transcription Factor (Internal Marker) (AID 2282950). The note with it: HepG2 Attagene CIS-FACTORIAL M06 internal marker reporter; actives raise or lower the signal. The essentials:
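Terse: HepG2, transient MRTU transfection (FuGene 6), 24 h dosing; total RNA, oligo(dT) RT, PCR, FAM label, HpaI cut, capillary electrophoresis; bidirectional fit vs DMSO baseline; background-control endpoint.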

Assay [17] has as its target Hypoxia-inducible factor 1-alpha (Homo sapiens) (UniProt Q16665). Briefly: ATG_HIF1a_CIS: Attagene CIS-FACTORIAL HepG2 Assay for human Hypoxia Inducible Factor 1 (HIF1A) (AID 2282951). As to conditions: HepG2 Attagene cis-factorial HIF1a reporter transcription; actives raise or lower the signal. The essentials:
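Activity is fitted in both directions relative to DMSO. Reporter transcripts are read by RT-PCR, fluorescent primer extension and capillary electrophoresis after 24 h chemical treatment. The cells are HepG2 carrying transiently transfected cis-element-driven reporter units responding to endogenous factors.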

The target of assay [18] is Hepatocyte nuclear factor 6 (Homo sapiens) (UniProt Q9UBC0). Briefly: ATG_HNF6_CIS: Attagene CIS-FACTORIAL HepG2 Assay for human Hepatocyte Nuclear Factor 6 (HNF6) (AID 2282952). As to conditions: HepG2 Attagene cis-factorial HNF6 reporter transcription; actives raise or lower the signal. In a few lines:
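Activity values derive from bidirectional fitting against DMSO of reporter mRNA levels, measured by capillary electrophoresis of labelled RT-PCR products from HepG2 cells exposed 24 h.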

Assay [19] concerns the target Heat shock factor protein 1 (Homo sapiens) (UniProt Q00613). Kind of assay: ATG_HSE_CIS: Attagene CIS-FACTORIAL HepG2 Assay for human Heat Shock Transcription Factor 1 (HSE) (AID 2282953). The note with it: HepG2 HSE cis-reporter, Attagene RNA transcription; actives raise or lower the signal. The essentials:
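Read-out: fluorescence of reporter-specific RT-PCR fragments separated by capillary electrophoresis. HepG2 carrying transfected cis-element reporter units; 24 h dosing; activity fitted in both directions relative to DMSO baseline.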

The nature of assay [20]: ATG_MRE_CIS: Attagene CIS-FACTORIAL HepG2 Assay for human Metal Responsive Element (MRE) (AID 2282954). The note with it: HepG2 MRE cis-reporter transcription, Attagene multiplex; actives raise or lower the signal. In a few lines:
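Cells were transfected with cis-promoter reporter transcription units, then dosed for 24 h. RNA was reverse-transcribed, amplified, fluorescently labelled and resolved by capillary electrophoresis, and activity was fitted in both directions relative to DMSO.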

SMILES strings stand for the structures. Activity calls are given as the source filed them. How the source made its calls: active means hit-call score of the fitted dose curve at least 0.9, where 1 is the maximum; inactive means score below 0.9.

Sequence of Hypoxia-inducible factor 1-alpha (Homo sapiens) (Q16665 whole entry, looked up): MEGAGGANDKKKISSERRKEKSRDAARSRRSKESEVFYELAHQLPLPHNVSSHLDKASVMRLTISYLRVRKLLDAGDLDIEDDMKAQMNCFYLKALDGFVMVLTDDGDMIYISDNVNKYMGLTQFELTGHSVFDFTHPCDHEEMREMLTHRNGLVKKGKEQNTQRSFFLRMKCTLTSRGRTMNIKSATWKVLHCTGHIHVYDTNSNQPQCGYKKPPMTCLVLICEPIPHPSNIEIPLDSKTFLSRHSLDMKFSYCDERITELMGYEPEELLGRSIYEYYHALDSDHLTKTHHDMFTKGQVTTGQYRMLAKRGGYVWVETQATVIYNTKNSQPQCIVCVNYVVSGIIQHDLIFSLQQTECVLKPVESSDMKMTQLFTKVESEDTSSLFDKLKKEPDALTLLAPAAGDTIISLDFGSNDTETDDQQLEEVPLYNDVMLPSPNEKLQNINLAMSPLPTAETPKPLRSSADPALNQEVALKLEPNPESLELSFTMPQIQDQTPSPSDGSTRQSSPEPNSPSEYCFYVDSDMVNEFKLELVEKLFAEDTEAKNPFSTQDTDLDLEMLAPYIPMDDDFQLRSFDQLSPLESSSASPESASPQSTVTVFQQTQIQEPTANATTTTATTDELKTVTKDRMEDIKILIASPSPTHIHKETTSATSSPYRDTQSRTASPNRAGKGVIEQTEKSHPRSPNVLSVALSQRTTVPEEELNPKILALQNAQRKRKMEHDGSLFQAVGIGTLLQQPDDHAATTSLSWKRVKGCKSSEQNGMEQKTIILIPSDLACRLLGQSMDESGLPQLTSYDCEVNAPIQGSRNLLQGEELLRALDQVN
Sequence of Hepatocyte nuclear factor 3-beta (Homo sapiens) (Q9Y261 whole entry, looked up): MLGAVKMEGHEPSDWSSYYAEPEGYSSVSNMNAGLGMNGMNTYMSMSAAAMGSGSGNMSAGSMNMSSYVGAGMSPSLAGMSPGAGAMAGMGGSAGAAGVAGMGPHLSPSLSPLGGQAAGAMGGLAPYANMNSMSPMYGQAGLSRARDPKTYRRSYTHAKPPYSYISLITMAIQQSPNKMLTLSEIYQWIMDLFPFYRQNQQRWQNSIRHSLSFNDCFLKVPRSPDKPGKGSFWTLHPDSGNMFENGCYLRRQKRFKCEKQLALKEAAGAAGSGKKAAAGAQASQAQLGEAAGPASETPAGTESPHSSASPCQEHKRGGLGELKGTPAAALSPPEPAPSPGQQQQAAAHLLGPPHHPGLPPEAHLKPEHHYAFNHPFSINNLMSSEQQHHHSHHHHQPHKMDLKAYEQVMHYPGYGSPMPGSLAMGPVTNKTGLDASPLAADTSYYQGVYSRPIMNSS
Sequence of Hepatocyte nuclear factor 6 (Homo sapiens) (Q9UBC0 whole entry, looked up): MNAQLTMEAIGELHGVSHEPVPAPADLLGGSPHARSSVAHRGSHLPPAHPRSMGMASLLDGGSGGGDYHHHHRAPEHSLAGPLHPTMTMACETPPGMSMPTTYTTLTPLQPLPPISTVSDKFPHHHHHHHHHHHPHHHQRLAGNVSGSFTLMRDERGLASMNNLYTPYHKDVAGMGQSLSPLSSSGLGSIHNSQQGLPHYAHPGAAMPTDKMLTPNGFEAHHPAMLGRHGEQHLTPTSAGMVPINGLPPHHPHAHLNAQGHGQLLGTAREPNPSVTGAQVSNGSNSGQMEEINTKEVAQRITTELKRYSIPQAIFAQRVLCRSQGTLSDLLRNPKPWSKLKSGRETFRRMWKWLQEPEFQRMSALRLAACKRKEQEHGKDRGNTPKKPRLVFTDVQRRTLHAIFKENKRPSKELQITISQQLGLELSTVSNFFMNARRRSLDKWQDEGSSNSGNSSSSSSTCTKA
Sequence of Heat shock factor protein 1 (Homo sapiens) (Q00613 whole entry, looked up, the tested form may be a part): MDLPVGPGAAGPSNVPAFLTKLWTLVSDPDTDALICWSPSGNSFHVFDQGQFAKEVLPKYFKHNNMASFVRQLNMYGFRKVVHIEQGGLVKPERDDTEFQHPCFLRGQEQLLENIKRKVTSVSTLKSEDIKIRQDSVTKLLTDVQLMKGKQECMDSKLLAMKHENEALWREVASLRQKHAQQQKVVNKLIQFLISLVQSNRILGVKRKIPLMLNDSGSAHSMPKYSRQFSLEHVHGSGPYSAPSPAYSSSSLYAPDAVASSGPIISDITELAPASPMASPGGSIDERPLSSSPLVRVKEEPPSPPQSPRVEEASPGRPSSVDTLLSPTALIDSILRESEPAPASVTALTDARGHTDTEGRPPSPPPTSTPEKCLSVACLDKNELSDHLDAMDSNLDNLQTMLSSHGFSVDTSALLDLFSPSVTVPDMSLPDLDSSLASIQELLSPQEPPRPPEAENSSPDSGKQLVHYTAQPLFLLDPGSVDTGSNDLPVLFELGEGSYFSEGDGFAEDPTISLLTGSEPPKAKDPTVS

As usually defined, the AC50 is the concentration at which the activity in the assay is half-maximal. Consider `CO/N=C(/C(=O)OC)c1ccccc1COc1ccccc1C`, for which the compound was classed as inactive in assay [1], in assay [3], in assay [5], in [7], in assay [8] and in assay [9]. Moreover, the outcome in [10], in assay [11], in assay [12], in [13], in assay [14] and in [15] was inactive. Moreover, the result in [16] and in assay [18] was inactive. For the same compound, the AC50 is 100 µM (active) in assay [2]; 43 µM (active) in assay [4]; 42.9 µM (active) in [6]; 100 µM (active) in assay [17]; 150 µM (active) in assay [19]; 100 µM (active) in [20].

`CC1(C)CN=C(NN=C(/C=C/c2ccc(C(F)(F)F)cc2)/C=C/c2ccc(C(F)(F)F)cc2)NC1`: the result in assay [1], in [3], in assay [4], in assay [5], in assay [7] and in [9] was inactive. Moreover, the outcome in assay [10], in assay [11], in assay [13], in assay [16] and in [17] was inactive. Moreover, the AC50 is 13.7 µM (active) in assay [2]; 0.303 µM (active) in assay [6]; 11.1 µM (active) in assay [8]; 6.99 µM (active) in [12]; 18.4 µM (active) in [14]; 17.4 µM (active) in [15]. For the same compound, the values for the half-maximal activity concentration (AC50) in assay [18], in [19] and in assay [20] were 17.3 µM (active), 18 µM (active) and 6.34 µM (active), respectively.

As for `CCOC(=O)c1ccccc1N`, the call in assay [1], in [2], in [3], in assay [4], in assay [5] and in assay [6] was inactive. The compound was called inactive in assay [7], in assay [8], in [9], in assay [10], in assay [11] and in [12]. Besides, the call in assay [13], in assay [14], in assay [15], in assay [16], in [17] and in assay [18] was inactive. Further, the compound was called inactive in [20].

Regarding `O=c1ssc(Cl)c1Cl`, the call in [1], in assay [2], in [3], in assay [5], in [6] and in [8] was inactive. Further, the compound was called inactive in assay [9], in assay [10], in assay [13], in assay [15], in assay [16] and in [17]. Also, the compound was called inactive in [18]. The concentration at half-maximal activity (AC50) in [4] is 60.3 µM (active); in assay [7], 52.1 µM (active); in assay [11] it was 59.1 µM (active); in [12] it was 58.3 µM (active); in [14], 48.6 µM (active); in assay [20] it was 49.6 µM (active).

The values above are taken from PubChem BioAssay (EPA / NIEHS).
